Assay results reported in PubChem BioAssay (NCI).
The panel holds about 83,000 compounds, 20% with a hit somewhere; the sample as a whole holds those more often.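 48-hour exposure, single concentration, 96-well plates; percent growth endpoint where 0 means no net growth. Active: below 10.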 Values without a mark were called inactive. Active and inactive are the calls of the source.

Tests used:
Test in all cases: NCI-60 one-dose screen, 48 h (100 = growth as untreated, 0 = no growth, -100 = all killed)
Conditions in all cases: 10 µM unless noted
[1] = system: SR leukemia
[2] = system: RPMI-8226 leukemia
[3] = system: OVCAR-8 ovarian
[4] = system: OVCAR-5 ovarian
[5] = system: OVCAR-4 ovarian
[6] = system: SK-OV-3 ovarian
[7] = system: IGROV1 ovarian
[8] = system: OVCAR-3 ovarian
[9] = system: HS 578T breast
[10] = system: NCI/ADR-RES ovarian
[11] = system: BT-549 breast
[12] = system: MDA-MB-435 melanoma
[13] = system: SW-620 colon
[14] = system: MCF7 breast
[15] = system: HCT-116 colon
[16] = system: HCC-2998 colon
[17] = system: KM12 colon
[18] = system: T-47D breast

## CCOC(=O)C1=C(C)NC(=S)NC1c1ccccc1 (configuration not stated)
[1]
  growth: 94.3%
[2]
  growth: 112%
[3]
  growth: 103%
[4]
  growth: 101%
[5]
  growth: 98.5%
[6]
  growth: 114%
[7]
  growth: 97.4%
[8]
  growth: 110%
[9]
  growth: 98.9%
[10]
  growth: 109%
[11]
  growth: 110%
[12]
  growth: 102%
[13]
  growth: 97.3%
[14]
  growth: 99.7%
[15]
  growth: 103%
[16]
  growth: 110%
[17]
  growth: 101%

## Nc1nc(N)c2cc(NCc3ccc(Cl)c(Cl)c3)ccc2n1
[1]
  growth: -53.9% (active)
[2]
  growth: -42% (active)
[3]
  growth: -78.8% (active)
[4]
  growth: -92.5% (active)
[5]
  growth: -86.9% (active)
[6]
  growth: -99.7% (active)
[7]
  growth: -58.8% (active)
[8]
  growth: -95.3% (active)
[9]
  growth: -48.6% (active)
[18]
  growth: -81.3% (active)
[11]
  growth: 46.3%
[12]
  growth: -68.1% (active)
[13]
  growth: -77.4% (active)
[14]
  growth: -72.8% (active)
[15]
  growth: -88.2% (active)
[16]
  growth: -85.9% (active)
[17]
  growth: -94.4% (active)

## COc1cccc(N2CCN(c3ncnc4cc[nH]c34)CC2)c1
[1]
  growth: 39.4%
[2]
  growth: 35.4%
[3]
  growth: 40.3%
[4]
  growth: 104%
[5]
  growth: 69.2%
[6]
  growth: 86.5%
[7]
  growth: 85.4%
[8]
  growth: 70.9%
[9]
  growth: 92.5%
[18]
  growth: 20.4%
[11]
  growth: 42.9%
[12]
  growth: 42.6%
[13]
  growth: 90.6%
[14]
  growth: 46.7%
[15]
  growth: 35.8%
[16]
  growth: 62.7%
[17]
  growth: 71.8%

## COc1ccc(Oc2nc(Nc3ccc(N4CCOCC4)cc3)ncc2NC(=O)Nc2cccc(OC)c2)cc1
[1]
  growth: 74.2%
[2]
  growth: 56.8%
[3]
  growth: 50.3%
[4]
  growth: 103%
[5]
  growth: 75.8%
[6]
  growth: 87%
[7]
  growth: 76.2%
[8]
  growth: 68.4%
[9]
  growth: 60.5%
[10]
  growth: 85.2%
[11]
  growth: 34.3%
[12]
  growth: 60.2%
[13]
  growth: 67.5%
[14]
  growth: 88.6%
[15]
  growth: 19%
[16]
  growth: 40.3%
[17]
  growth: 59.2%

## COC(=O)C(Br)(C(=O)OC)C(Br)C(Br)C(Br)c1ccccc1 (configuration not stated)
[1]
  growth: 47.6%
[2]
  growth: 106%
[3]
  growth: 73.1%
[4]
  growth: 126%
[5]
  growth: 83.6%
[6]
  growth: 102%
[7]
  growth: 39.1%
[8]
  growth: -37% (active)
[9]
  growth: 114%
[10]
  growth: 104%
[11]
  growth: 108%
[12]
  growth: 47.9%
[13]
  growth: -79% (active)
[14]
  growth: 18.3%
[15]
  growth: -92.6% (active)
[16]
  growth: 98.4%
[17]
  growth: 89.9%

## CS(=O)(=O)c1ccc(C(=O)N/N=C/c2ccccc2Cl)cc1
[1]
  growth: 92.5%
[2]
  growth: 115%
[3]
  growth: 97.1%
[4]
  growth: 109%
[5]
  growth: 95.9%
[6]
  growth: 88.3%
[7]
  growth: 107%
[8]
  growth: 103%
[9]
  growth: 98.1%
[10]
  growth: 106%
[11]
  growth: 92.7%
[12]
  growth: 106%
[13]
  growth: 97.3%
[14]
  growth: 93.3%
[15]
  growth: 94.3%
[16]
  growth: 95.8%
[17]
  growth: 100%

## Brc1ccsc1Br
[1]
  growth: 107%
[2]
  growth: 103%
[3]
  growth: 122%
[4]
  growth: 106%
[5]
  growth: 107%
[6]
  growth: 94.8%
[7]
  growth: 103%
[8]
  growth: 122%
[9]
  growth: 129%
[10]
  growth: 116%
[11]
  growth: 102%
[12]
  growth: 113%
[13]
  growth: 111%
[14]
  growth: 103%
[15]
  growth: 105%
[17]
  growth: 111%

## N#Cc1ccc(-c2ccc(-c3cccs3)o2)cc1F
[1]
  growth: 85%
[2]
  growth: 70.7%
[3]
  growth: 64.2%
[4]
  growth: 101%
[5]
  growth: 77.5%
[6]
  growth: 52.1%
[7]
  growth: 82.4%
[8]
  growth: 80.5%
[9]
  growth: 51.2%
[10]
  growth: 72.1%
[11]
  growth: 78%
[12]
  growth: 94.8%
[13]
  growth: 98.5%
[14]
  growth: 26.4%
[15]
  growth: 64.5%
[16]
  growth: 91.5%
[17]
  growth: 83.2%

## COc1ncnc2[nH]cc(CN3CCN(c4ccc(F)cc4)CC3)c12
[1]
  growth: 105%
[2]
  growth: 103%
[3]
  growth: 100%
[4]
  growth: 102%
[5]
  growth: 115%
[6]
  growth: 104%
[7]
  growth: 102%
[8]
  growth: 114%
[9]
  growth: 97.5%
[18]
  growth: 104%
[11]
  growth: 107%
[12]
  growth: 91.9%
[13]
  growth: 108%
[14]
  growth: 103%
[15]
  growth: 111%
[16]
  growth: 104%
[17]
  growth: 109%

## Cc1ccccc1C1CC(=O)c2ccccc2C1C (configuration not stated)
[1]
  growth: 78.7%
[2]
  growth: 93.8%
[3]
  growth: 106%
[4]
  growth: 97.2%
[5]
  growth: 101%
[6]
  growth: 105%
[7]
  growth: 123%
[8]
  growth: 116%
[9]
  growth: 98.9%
[10]
  growth: 108%
[11]
  growth: 131%
[12]
  growth: 91.3%
[13]
  growth: 99.2%
[14]
  growth: 115%
[15]
  growth: 95.3%
[16]
  growth: 104%
[17]
  growth: 107%

## COc1ccc2c(c1)sc1nc(-c3ccccc3)c(-c3cccc4ccccc34)n12
[1]
  growth: 10.5%
[2]
  growth: 18.8%
[3]
  growth: 19.4%
[4]
  growth: 44.7%
[5]
  growth: 65%
[6]
  growth: 10.5%
[7]
  growth: 34.4%
[8]
  growth: -50.3% (active)
[9]
  growth: 19.8%
[10]
  growth: 4.62% (active)
[12]
  growth: -49.4% (active)
[13]
  growth: 27.8%
[14]
  growth: 27.7%
[15]
  growth: 18.6%
[16]
  growth: -26.8% (active)
[17]
  growth: 15.7%

## COc1cc(CN(c2ccc(C)cc2)C2OC(=O)c3ccccc32)cc(OC)c1OC (configuration not stated)
[1]
  growth: -6.82% (active)
[2]
  growth: 85.4%
[3]
  growth: 50.1%
[4]
  growth: 40.3%
[5]
  growth: 65.9%
[6]
  growth: -6.21% (active)
[7]
  growth: 46.2%
[8]
  growth: 6.21% (active)
[9]
  growth: 59.5%
[10]
  growth: -16.7% (active)
[11]
  growth: 20.8%
[12]
  growth: -17.8% (active)
[13]
  growth: 36.2%
[14]
  growth: 13.9%
[16]
  growth: 4.25% (active)
[17]
  growth: 17.1%

## C#CCNc1nc(NCCNC(=O)CCl)nc(N(C)CCCCc2ccccc2)n1
[1]
  growth: 62.1%
[2]
  growth: 89.2%
[3]
  growth: 101%
[4]
  growth: 109%
[5]
  growth: 96.6%
[6]
  growth: 101%
[7]
  growth: 78.9%
[8]
  growth: 94.3%
[9]
  growth: 94.2%
[10]
  growth: 102%
[11]
  growth: 76.3%
[12]
  growth: 98.7%
[13]
  growth: 97.9%
[14]
  growth: 86%
[15]
  growth: 79.1%
[16]
  growth: 108%
[17]
  growth: 99.1%

## COc1cnc2c(c1)C(=O)c1c-2n(CCCN2CCCC2)c(=O)c2cc(Cl)ccc12
[1]
  growth: -42.9% (active)
[2]
  growth: 20.3%
[3]
  growth: 26.1%
[4]
  growth: 64.8%
[5]
  growth: 45.4%
[6]
  growth: 19.6%
[7]
  growth: 39.4%
[8]
  growth: 55%
[9]
  growth: 49.1%
[10]
  growth: 35.1%
[18]
  growth: 29.3%
[12]
  growth: 61.1%
[13]
  growth: -89.4% (active)
[14]
  growth: -46.1% (active)
[16]
  growth: 62.1%
[17]
  growth: 42.4%

## S=C(Nc1ccc(Cl)cc1)Nc1ccc(Cl)cc1 (tested in a mixture with another compound)
[1]
  growth: 5.29% (active)
[2]
  growth: 9.87% (active)
[3]
  growth: 1.13% (active)
[4]
  growth: 12.5%
[5]
  growth: 10.5%
[6]
  growth: -0.571% (active)
[7]
  growth: 16.2%
[8]
  growth: 5.45% (active)
[9]
  growth: 17.4%
[18]
  growth: 11.6%
[11]
  growth: 12.8%
[12]
  growth: 3.6% (active)
[13]
  growth: 11.8%
[14]
  growth: 7.15% (active)
[15]
  growth: 0.154% (active)
[16]
  growth: 17.8%
[17]
  growth: 3.43% (active)

## ClCc1c(Cl)c(Cl)c(Cl)c(CCl)c1Cl
[1]
  growth: 4.07% (active)
[2]
  growth: 18.4%
[3]
  growth: 49.5%
[4]
  growth: 118%
[5]
  growth: -66.2% (active)
[6]
  growth: 113%
[7]
  growth: 4.3% (active)
[8]
  growth: -94.5% (active)
[9]
  growth: 89.3%
[18]
  growth: -71.5% (active)
[11]
  growth: 87.5%
[12]
  growth: 52.2%
[13]
  growth: -82.2% (active)
[14]
  growth: -4.94% (active)
[15]
  growth: -76.8% (active)
[16]
  growth: 88.6%
[17]
  growth: 24.8%

## CC(C)(C)[Si](C)(C)OC1[C@@H](O[Si](C)(C)C(C)(C)C)[C@@H](CNC(=O)NC(=O)NC(=O)CI)O[C@H]1n1cnc2c(NC(=O)Nc3ccccc3)ncnc21 (some centres not stated)
[1]
  growth: 2.35% (active)
[2]
  growth: 35.2%
[3]
  growth: -9.33% (active)
[4]
  growth: 67.3%
[5]
  growth: 42.9%
[6]
  growth: 92.6%
[7]
  growth: -65.4% (active)
[8]
  growth: -63.5% (active)
[9]
  growth: 67.4%
[10]
  growth: 4.72% (active)
[11]
  growth: 97.3%
[12]
  growth: 93.2%
[13]
  growth: 76.1%
[14]
  growth: 70.8%
[15]
  growth: 38.5%
[16]
  growth: 99.4%
[17]
  growth: 32.9%

## ClC1(Cl)C2CCCCCCC21 (configuration not stated)
[1]
  growth: 108%
[2]
  growth: 106%
[3]
  growth: 123%
[4]
  growth: 116%
[5]
  growth: 109%
[6]
  growth: 118%
[7]
  growth: 107%
[8]
  growth: 120%
[9]
  growth: 91.8%
[18]
  growth: 108%
[11]
  growth: 101%
[12]
  growth: 104%
[13]
  growth: 107%
[14]
  growth: 98.5%
[15]
  growth: 110%
[16]
  growth: 114%
[17]
  growth: 109%
